Screening data from PubChem.
Only some compounds are listed: those with a hit (about 6.1% of all), similar ones and a draw of the others.
D1 antagonist: Antagonist of Human D 1 Dopamine Receptor: qHTS; AID 504652, 2011; activity change, negative = inhibition, % at 10 µM; 3.2% of 360,000 active; HEK293 TREx D1 cells, calcium flux, dopamine EC80; hits give low values; D(1A) dopamine receptor (Homo sapiens), P21728; in the data active = activity change below about -30%; note: % is set by controls: 0 for no effect and ±100 for the full control effect
Target sequence (P21728 whole entry, looked up): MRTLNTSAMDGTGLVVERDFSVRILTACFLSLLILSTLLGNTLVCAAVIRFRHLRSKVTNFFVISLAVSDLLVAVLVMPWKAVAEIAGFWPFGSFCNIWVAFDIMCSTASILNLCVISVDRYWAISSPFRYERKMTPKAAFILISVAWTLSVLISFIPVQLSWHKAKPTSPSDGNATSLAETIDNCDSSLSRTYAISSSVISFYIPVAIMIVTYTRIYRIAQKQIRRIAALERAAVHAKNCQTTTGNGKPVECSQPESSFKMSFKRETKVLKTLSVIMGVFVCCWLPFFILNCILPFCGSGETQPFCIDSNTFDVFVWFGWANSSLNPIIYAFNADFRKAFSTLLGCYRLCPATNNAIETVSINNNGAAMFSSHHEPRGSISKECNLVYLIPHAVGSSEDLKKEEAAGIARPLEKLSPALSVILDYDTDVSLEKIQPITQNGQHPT
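After overnight tetracycline induction at 30 C, force-coupled D1 HEK293 cells took up a no-wash calcium dye at room temperature. Compounds were added and monitored 180 s, and the response to EC80 dopamine was then recorded.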
D3 ag: qHTS of D3 Dopamine Receptor Agonist: qHTS; max activation, %; D3R DiscoveRx beta-arrestin cells, luminescence, 90 min; 0.58% of 410,000 active; D(3) dopamine receptor (Homo sapiens), P35462; in the data active = max activation above about 30%; note: 0% is about no effect
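Agonist mode: compounds and dopamine controls were applied to plated cells for 90 min at 37 degrees C after an overnight attachment at 1500 cells/well. Luminescent read-out followed 30 - 60 minutes at room temperature with DiscoveRx detection reagent.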
D1 PAM: Potentiators of Human D1 Dopamine Receptor: qHTS | D(1A) dopamine receptor (Homo sapiens), P21728 | HEK293 TREx D1 cells, calcium flux, dopamine EC20 potentiation | potentiation, % at 10 µM | 0.036% of 360,000 active | AID 504651, 2011; in the data active = potentiation above about 30%; note: 0% is about no effect
D1 agonist: Allosteric Agonists of the Human D1 Dopamine Receptor: qHTS; D(1A) dopamine receptor (Homo sapiens), P21728; 1% of 360,000 active; HEK293 T-REx D1 cells, calcium flux, agonist mode; activation, % at 2 µM; in the data active = activation above about 30%; note: 0% is about no effect
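Inducible HEK293 T-REx D1 cells, force-coupled to calcium signalling, were plated at 4000 cells/well with tetracycline and held overnight at 30 C. After no-wash calcium dye loading, compound-evoked calcium rise over 180 s flagged agonists.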
D3 antag: qHTS of D3 Dopamine Receptor Antagonist: qHTS | max response, negative = inhibition, % | D3R cells, DiscoveRx beta-arrestin luminescence, antagonist mode; hits give low values | AID 652054, 2013 | D(3) dopamine receptor (Homo sapiens), P35462 | 2.5% of 360,000 active; in the data active = max response below about -50%; note: % is set by controls: 0 for no effect and ±100 for the full control effect
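Cells expressing the human receptor were seeded at 1500 cells/well, incubated overnight at 37 degrees C in 5% CO2, then exposed to library compounds with dopamine controls for 90 minutes at 37 degrees C before luminescent detection.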
The depositor's hits bear a star; ? = inconclusive; / = no result shown; ! = repeats disagree.

SMILES	D1 antagonist	D3 ag	D1 PAM	D1 agonist	D3 antag
CCOC(=O)N1CCN(C(=O)c2c[nH]c3ccc(S(=O)(=O)N(C)c4ccccc4C)cc3c2=O)CC1	-34*	3	-10	2	11
O=C(Nc1cnc2ccccc2c1)N1CCOCC1	6	-5	2	1	-67*
COc1ccc(Cl)cc1C(=O)NCCCN1CCOCC1	-1	-7	-1	2	1
COc1ccc(NC(=O)CSc2nc(C)cs2)cc1OC	-14	-1	-7	1	0
CC(C)CCn1c(N2CCOCC2)nc2c1c(=O)n(CC(N)=O)c(=O)n2C	-58*	-1	-10	1	16
COc1ccc(C)cc1NC(=O)C(=O)NCC(c1cccnc1)N1CCN(c2ccccc2F)CC1 (stereo unspecified)	-34*	-18	-2	3	/
CCN(CC)CCSc1nnc2c3ccccc3n(CCc3ccccc3)c2n1	13	-2	1	-1	-79*
C[C@@H]1CC[C@@]2(OC1)O[C@H]1C[C@H]3[C@@H]4CC[C@H]5C[C@@H](O)CC[C@]5(C)[C@H]4CC(=O)[C@]3(C)[C@H]1[C@@H]2C	/	-6	/	/	/
O=C(NCc1ccccc1Cl)c1ccc2c(c1)NC(=O)C(CS(=O)(=O)Cc1ccc(F)cc1Cl)N2 (stereo unspecified)	-20	47*	0	-3	/
CN(C)CCCN(C(=O)CCc1ccccc1)c1nc2ccc(Cl)cc2s1	-8	-35	-8	31*	-17
Cc1ccc(OCCn2c(C3CC(=O)N(Cc4ccc(F)cc4)C3)nc3ccccc32)c(C)c1 (stereo unspecified)	-16	-16	-3	20	/
CC1CN(C2CCN(C(=O)c3ccccc3)CC2)CC(C)O1 (stereo unspecified)	-31*	3	-1	1	?
CCCN(C(=O)c1noc2c1COc1ccc(C)cc1-2)c1ccc(Cl)c(Cl)c1	-14	0	-5	1	/
CCCCN(CC)Cc1ccc(CNC(=S)Nc2cccc(F)c2)o1	-1	-16	-9	34*	-25
Cc1cccc(NC(=O)Nc2nnc(N(C)Cc3ccccc3)s2)c1	14	9	0	12	/
CCC1CCCCN1C(=O)c1ccc2c(c1)N(Cc1cccc(Cl)c1)C(=O)c1ccccc1S2(=O)=O (stereo unspecified)	1	-8	-4	0	/
Cc1ccc(NC(=O)COc2ccccc2)cc1S(=O)(=O)N1CCCCCC1	-2	-8	0	10	-1
CC(=O)Nc1ccc(SCC(=O)N(C)C2CCS(=O)(=O)C2)cc1 (stereo unspecified)	-17	-12	-8	4	-59*
O=C(NN=C(c1ccccc1)c1ccccc1)C(CCl)C1CCCCC1 (stereo unspecified)	/	3	-4	0	-51*
OCCN1CCN(c2cc(-c3ccc(CO)cc3)nc3ccnn23)CC1	/	-7	/	/	?
O=C(O)CN1C(=O)/C(=C/c2ccc(N3CCCCC3)o2)SC1=S	-14	2	8	7	-13
CN(Cc1ccccc1)c1ccc(-c2nc(-c3cccnc3)no2)cc1[N+](=O)[O-]	-25	-7	-4	13	/
O=C(Cc1ccccc1)NC1(O)C(=O)c2ccccc2C1=O	-35*	-5	-6	1	-13
O=C(C1CCC1)N1CCc2cc(S(=O)(=O)NCCN3CCN(c4ccccc4F)CC3)ccc21	-39*	67*	-10	3	-28
N#Cc1ccc(-c2cccs2)nc1SCC(=O)Nc1cccc(C(F)(F)F)c1	6	2	0	4	/
SMILES	D1 antagonist	D3 ag	D1 PAM	D1 agonist	D3 antag
CN1CCCC1CCOC(C)(c1ccccc1)c1ccc(Cl)cc1 (stereo unspecified)	/	/	/	/	-101*
Cc1cc(C)c(C#N)c(N2CCN(CCOc3ccc(Cl)cc3)CC2)n1	4	-24	-2	6	-78*
O=C(CNc1ccc2c(c1)OCO2)N/N=C\c1cn(Cc2ccc(F)cc2)c2ccccc12	-41*	/	-4	3	/
O=S(=O)(c1ccc(F)cc1)N1CCC(O)(c2ccc3c(c2)OCO3)CC1	-6	-4	-2	7	10
O=C1CCc2cc(S(=O)(=O)Nc3ccccc3F)ccc2N1	-42*	1	4	2	-12
COc1ccc(-c2nnc(C3CCN(C(=O)c4ccccc4F)CC3)o2)cc1	4	6	-2	-1	/
C=CCN(c1ccccc1)S(=O)(=O)c1cccc(C(=O)OCC(=O)NC2CC2)c1	-34*	-1	-4	6	-4
Cc1ccc(C)c(N2CCN(C(=O)CN3C(=O)COc4ccc(S(=O)(=O)N5CCCC5)cc43)CC2)c1	10	-4	4	-1	/
Cc1ccc(-c2cn(-c3ccc(Cl)cc3)c(S(=O)(=O)CC(=O)Nc3ccccc3)n2)cc1	4	1	2	6	/
COc1ccc(C(CNC(=O)C(CCSC)NC(=O)c2ccccc2Cl)N2CCCC2)cc1 (stereo unspecified)	8	-8	10	0	-20
Oc1ccccc1C1C=C(c2ccc3c(c2)OCO3)NC(c2cccc(F)c2)N1 (stereo unspecified)	1	/	2	9	/
CC1O[C@@H](OC2C(COC3OC(CO)C(O)[C@H](O)C3O)OC(OC3CC[C@]4(C)C(CC[C@@]5(C)[C@@H]4CC=C4[C@@H]6CC(C)(C)CC[C@]6(CO)C(O)C[C@]45C)C3(C)C)C(O)C2O)C(O)C(O)C1O (stereo partly specified)	/	4	/	/	-3
N/C(=N\N=C\c1ccc([N+](=O)[O-])cc1)c1nonc1N	-43*	1	-20	3	-3
CCOc1ccc(-c2nc3c(C#N)c[nH]n3c2NC2CCCCC2)cc1	4	-16	-1	-1	/
O=C1Cc2ccccc2Sc2c(OCCN3CCCCC3)cccc21	-6	-31	0	7	-65*
COc1ccccc1NC(=S)NCc1ccccc1Cl	-11	-2	-5	-2	10
COc1ccc(NC(=O)c2cc3c(s2)-c2c(C)cccc2OC3)c(OC)c1	11	-5	-5	0	/
CC(=O)c1ccc(N2CCN(C(=O)c3cc4c(s3)-c3ccccc3OC4)CC2)cc1	-64*	-8	-5	0	/
Cc1cccc(C(=O)N/N=C/c2cc(Br)c(Br)o2)c1	-59*	-6	-3	4	-2
Cc1nnc(Sc2cc(NCCO)c([N+](=O)[O-])c3nonc23)s1	15	-16	1	0	-60*
Cc1cccc(C)c1N(CC(=O)Nc1cc(Cl)ccc1Oc1ccccc1)S(C)(=O)=O	-2	0	6	1	-54*
CCN(c1cc(C)cc(C)c1)S(=O)(=O)c1nnc(NC(=O)C2CCCCC2)s1	-3	-9	-4	12	/
COc1ccc(NS(=O)(=O)c2ccc(C(=O)N(C)Cc3cccs3)cc2)cc1	-35*	0	2	60*	6
COc1cccc(/C=N/n2c(COc3ccccc3)n[nH]c2=S)c1OC	-8	0	-1	1	-6
CCN(CC)C(=O)c1ccc2nc(-c3ccccc3)c(-c3ccccc3)nc2c1	17	-12	3	0	-26
